Source: PubChem BioAssay (EPA / NIEHS)
Calls of active or inactive are those of the source. Rule for the calls: active = hit-call score of the fitted dose curve at least 0.9, where 1 is the maximum; inactive = score below 0.9.

Experiments:
[1] = ATG_GLI_CIS: Attagene CIS-FACTORIAL HepG2 Assay for human Zinc Finger Protein GLI1 (AID 2282945); details: HepG2, Attagene cis-factorial reporter mRNA, GLI element; actives raise or lower the signal
Summary of the method: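 Bidirectional curve fits relative to DMSO, using reporter mRNA levels from RT-PCR plus capillary electrophoresis. Cells were HepG2 transiently carrying cis-regulated reporter constructs, harvested 24 h after dosing.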

[2] = ATG_GRE_CIS: Attagene CIS-FACTORIAL HepG2 Assay for human Glucocorticoid Response Elements (GRE) (AID 2282947); details: HepG2 GRE cis-reporter, Attagene multiplex mRNA; actives raise or lower the signal
Summary of the method: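 Assay uses human hepatoma HepG2 cells transfected with cis-promoter reporter units, exposed 24 h. mRNA from reporters detected by RT-PCR plus capillary electrophoresis; DMSO serves as negative control and baseline.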

[3] = ATG_ISRE_CIS: Attagene CIS-FACTORIAL HepG2 Assay for human Interferon Regulatory Factor 1 (IRF1) binding to an Interferon-Stimulated Response Element (ISRE) (AID 2282948); details: HepG2 ISRE cis-reporter (Attagene), mRNA transcription readout; actives raise or lower the signal
Summary of the method: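 Transfected HepG2 (multiple reporter transcription units, cis elements) dosed 24 h. RNA → oligo(dT) RT → PCR → 6-FAM primer extension → HpaI → CE. DMSO = negative control/baseline.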

[4] = ATG_M_32_CIS: Attagene CIS-FACTORIAL HepG2 Assay for M32 Transcription Factor (Internal Marker) (AID 2282949); details: HepG2 Attagene cis-factorial M32 reporter, mRNA; actives raise or lower the signal;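 note: background control marker of the multiplexed CIS panel rather than a real target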
Summary of the method: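 Internal background marker read-out: RT-PCR/capillary electrophoresis fluorescence of reporter transcripts from transiently transfected HepG2 cells after 24 h chemical exposure. Activity fitted bidirectionally relative to DMSO negative control.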

[5] = ATG_M_06_CIS: Attagene CIS-FACTORIAL HepG2 Assay for M06 Transcription Factor (Internal Marker) (AID 2282950); details: HepG2 Attagene CIS-FACTORIAL M06 internal marker reporter; actives raise or lower the signal
Summary of the method: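 Serves as a background control readout. Transfected HepG2 exposed to compounds for 24 h, then reporter transcripts quantified by fluorescent RT-PCR and capillary electrophoresis. Both directions fitted against DMSO baseline.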

[6] = biological target: Hypoxia-inducible factor 1-alpha (Homo sapiens) (UniProt Q16665); assay: ATG_HIF1a_CIS: Attagene CIS-FACTORIAL HepG2 Assay for human Hypoxia Inducible Factor 1 (HIF1A) (AID 2282951); details: HepG2 Attagene cis-factorial HIF1a reporter transcription; actives raise or lower the signal
Hypoxia-inducible factor 1-alpha (Homo sapiens), sequence (Q16665 whole entry, looked up): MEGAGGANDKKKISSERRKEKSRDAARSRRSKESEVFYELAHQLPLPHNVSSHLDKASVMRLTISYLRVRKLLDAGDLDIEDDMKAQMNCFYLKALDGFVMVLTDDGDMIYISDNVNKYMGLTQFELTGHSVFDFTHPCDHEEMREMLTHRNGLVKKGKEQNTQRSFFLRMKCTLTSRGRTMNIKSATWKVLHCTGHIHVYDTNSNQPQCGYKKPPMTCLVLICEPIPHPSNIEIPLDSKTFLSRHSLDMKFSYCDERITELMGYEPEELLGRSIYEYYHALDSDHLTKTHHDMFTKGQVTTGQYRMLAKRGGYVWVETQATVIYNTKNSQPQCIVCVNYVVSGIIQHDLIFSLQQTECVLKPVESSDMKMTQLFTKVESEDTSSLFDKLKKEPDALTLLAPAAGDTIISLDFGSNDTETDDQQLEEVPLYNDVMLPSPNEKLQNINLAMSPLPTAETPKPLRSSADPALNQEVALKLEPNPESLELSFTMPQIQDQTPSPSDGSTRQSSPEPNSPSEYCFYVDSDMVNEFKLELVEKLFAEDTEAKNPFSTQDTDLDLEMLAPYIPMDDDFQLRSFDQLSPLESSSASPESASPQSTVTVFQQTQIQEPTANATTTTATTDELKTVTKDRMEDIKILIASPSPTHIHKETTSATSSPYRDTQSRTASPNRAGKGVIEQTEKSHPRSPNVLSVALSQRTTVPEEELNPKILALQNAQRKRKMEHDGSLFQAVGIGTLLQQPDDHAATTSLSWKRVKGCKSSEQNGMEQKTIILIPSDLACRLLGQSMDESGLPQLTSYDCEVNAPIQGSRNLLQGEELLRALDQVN
Summary of the method: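 HepG2 cells transiently transfected with multiplexed cis-promoter reporter units; reporter mRNA read 24 h after dosing by RT-PCR, 6-FAM primer-extension labelling, HpaI digestion and capillary electrophoresis. Bidirectional fit versus DMSO baseline.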

[7] = biological target: Hepatocyte nuclear factor 6 (Homo sapiens) (UniProt Q9UBC0); assay: ATG_HNF6_CIS: Attagene CIS-FACTORIAL HepG2 Assay for human Hepatocyte Nuclear Factor 6 (HNF6) (AID 2282952); details: HepG2 Attagene cis-factorial HNF6 reporter transcription; actives raise or lower the signal
Hepatocyte nuclear factor 6 (Homo sapiens), sequence (Q9UBC0 whole entry, looked up): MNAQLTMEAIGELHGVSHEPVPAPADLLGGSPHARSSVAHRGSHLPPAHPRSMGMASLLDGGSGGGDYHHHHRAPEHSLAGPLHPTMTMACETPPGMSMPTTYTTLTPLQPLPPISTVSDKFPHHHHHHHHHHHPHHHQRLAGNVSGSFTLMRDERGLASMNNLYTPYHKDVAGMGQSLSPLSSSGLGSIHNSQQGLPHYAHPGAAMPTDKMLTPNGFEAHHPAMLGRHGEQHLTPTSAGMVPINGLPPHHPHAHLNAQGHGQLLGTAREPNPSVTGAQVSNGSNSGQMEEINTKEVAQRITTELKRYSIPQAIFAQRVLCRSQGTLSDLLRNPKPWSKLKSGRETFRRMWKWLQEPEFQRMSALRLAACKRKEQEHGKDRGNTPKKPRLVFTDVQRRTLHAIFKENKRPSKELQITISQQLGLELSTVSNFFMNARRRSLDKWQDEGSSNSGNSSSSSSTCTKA
Summary of the method: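 HepG2, transient MRTU transfection (cis promoters); 24 h chemical exposure; total RNA → oligo(dT) RT → PCR → 6-FAM labelling → HpaI cut → CE; bidirectional fit vs DMSO.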

[8] = biological target: Heat shock factor protein 1 (Homo sapiens) (UniProt Q00613); assay: ATG_HSE_CIS: Attagene CIS-FACTORIAL HepG2 Assay for human Heat Shock Transcription Factor 1 (HSE) (AID 2282953); details: HepG2 HSE cis-reporter, Attagene RNA transcription; actives raise or lower the signal
Heat shock factor protein 1 (Homo sapiens), sequence (Q00613 whole entry, looked up): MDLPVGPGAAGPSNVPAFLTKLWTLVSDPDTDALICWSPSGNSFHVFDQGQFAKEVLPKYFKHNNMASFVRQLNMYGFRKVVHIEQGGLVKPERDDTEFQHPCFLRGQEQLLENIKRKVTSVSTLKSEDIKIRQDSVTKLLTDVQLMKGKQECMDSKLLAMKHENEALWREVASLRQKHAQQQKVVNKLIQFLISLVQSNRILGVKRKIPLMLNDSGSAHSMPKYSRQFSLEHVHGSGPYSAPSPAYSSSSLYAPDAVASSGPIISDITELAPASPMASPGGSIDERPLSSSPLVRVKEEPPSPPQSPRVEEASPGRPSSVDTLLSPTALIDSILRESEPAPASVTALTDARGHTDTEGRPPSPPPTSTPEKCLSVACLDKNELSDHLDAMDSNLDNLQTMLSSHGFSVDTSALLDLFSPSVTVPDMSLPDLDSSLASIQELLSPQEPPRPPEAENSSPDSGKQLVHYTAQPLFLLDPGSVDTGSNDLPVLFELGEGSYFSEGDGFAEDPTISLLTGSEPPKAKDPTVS
Summary of the method: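 Endogenous transcription factor activity in transiently transfected HepG2, read as reporter mRNA by RT-PCR with fluorescent capillary electrophoresis after 24 h. Gain or loss of signal fitted versus DMSO baseline.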

[9] = ATG_MRE_CIS: Attagene CIS-FACTORIAL HepG2 Assay for human Metal Responsive Element (MRE) (AID 2282954); details: HepG2 MRE cis-reporter transcription, Attagene multiplex; actives raise or lower the signal
Summary of the method: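 After a 24 h chemical exposure, transiently transfected HepG2 cells yield RNA whose reporter sequences are amplified, FAM-labelled and sized by capillary electrophoresis. Curves are fitted bidirectionally relative to DMSO.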

[10] = biological target: Bile acid receptor (Homo sapiens) (UniProt Q96RI1); assay: ATG_IR1_CIS: Attagene CIS-FACTORIAL HepG2 Assay for human Nuclear Receptor Subfamily 1 Group H Member 4 (NR1H4), IR1 submotif (AID 2282946); details: IR1 reporter transcription, actives raise or lower the signal
Bile acid receptor (Homo sapiens), sequence (Q96RI1 whole entry, looked up, the tested form may be a part): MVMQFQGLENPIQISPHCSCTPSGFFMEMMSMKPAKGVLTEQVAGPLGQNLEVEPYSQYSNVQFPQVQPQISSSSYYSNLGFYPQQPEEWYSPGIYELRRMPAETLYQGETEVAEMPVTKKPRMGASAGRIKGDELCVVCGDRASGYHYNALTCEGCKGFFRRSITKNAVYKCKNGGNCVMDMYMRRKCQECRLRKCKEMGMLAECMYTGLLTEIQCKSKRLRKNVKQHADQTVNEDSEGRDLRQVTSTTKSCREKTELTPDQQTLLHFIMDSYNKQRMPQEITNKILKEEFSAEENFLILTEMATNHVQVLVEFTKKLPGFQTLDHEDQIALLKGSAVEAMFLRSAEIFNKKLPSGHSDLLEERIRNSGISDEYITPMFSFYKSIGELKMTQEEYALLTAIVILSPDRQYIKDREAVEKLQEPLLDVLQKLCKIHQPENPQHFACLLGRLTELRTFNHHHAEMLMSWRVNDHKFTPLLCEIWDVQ
Summary of the method: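 Cells (human HepG2) carry transiently transfected cis-promoter reporter transcription units. Compounds are incubated 24 h, total RNA is reverse-transcribed and amplified, and labelled fragments are resolved by capillary electrophoresis. Curves use DMSO as baseline.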

Row | SMILES | outcome [1] | outcome [2] | outcome [3] | outcome [4] | outcome [5] | outcome [6] | outcome [7] | outcome [8] | outcome [9] | outcome [10] | AC50 [6] | AC50 [9] | AC50 [1] | AC50 [2] | AC50 [3]
1 | CCCCCCCCCCCCCCCC | inactive | inactive | inactive | inactive | inactive | inactive | inactive | inactive | inactive | – | – | – | – | – | –
2 | COc1ccc(C)cc1N | inactive | inactive | inactive | inactive | inactive | inactive | inactive | inactive | inactive | – | – | – | – | – | –
3 | C1CCC(SSC2CCCCC2)CC1 | inactive | inactive | inactive | inactive | inactive | inactive | inactive | inactive | inactive | – | – | – | – | – | –
4 | Cc1ccc(N(C)C)cc1 | inactive | inactive | inactive | inactive | inactive | inactive | inactive | – | inactive | – | – | – | – | – | –
5 | Nc1ccc2c(c1)C(=O)c1ccccc1C2=O | inactive | inactive | inactive | inactive | inactive | inactive | inactive | inactive | inactive | – | – | – | – | – | –
6 | CCCCCCCCCCC | inactive | inactive | inactive | inactive | inactive | inactive | inactive | inactive | inactive | – | – | – | – | – | –
7 | Oc1ccc2ccccc2c1N=Nc1ccccc1 | inactive | – | inactive | inactive | inactive | – | – | inactive | – | inactive | 1.24 µM (active) | 2.47 µM (active) | – | – | –
8 | CC1(C)CC(N=C=O)CC(C)(CN=C=O)C1 (stereo not drawn) | inactive | – | inactive | inactive | inactive | inactive | – | inactive | inactive | inactive | – | – | – | – | –
9 | c1cc(-c2ccncc2)ccn1 | inactive | inactive | inactive | inactive | inactive | inactive | inactive | inactive | inactive | – | – | – | – | – | –
10 | COc1cc(C=O)ccc1O | inactive | – | inactive | inactive | inactive | inactive | – | – | inactive | inactive | – | – | – | – | –
11 | CCCCC(CC)COC(=O)CC(C(=O)OCC(CC)CCCC)S(=O)(=O)O (stereo not drawn) | inactive | inactive | inactive | inactive | inactive | – | inactive | inactive | inactive | – | 0.000743 µM (active) | – | – | – | –
12 | CC(=O)OC/C=C(\C)CCC=C(C)C | inactive | inactive | inactive | inactive | inactive | inactive | inactive | inactive | inactive | – | – | – | – | – | –
13 | Cc1ccc(C(C)C)c(O)c1 | inactive | inactive | inactive | inactive | inactive | inactive | inactive | inactive | inactive | – | – | – | – | – | –
14 | COc1cccc2c1C(=O)c1c(O)c3c(c(O)c1C2=O)C[C@@](O)(C(=O)CO)C[C@@H]3O[C@H]1C[C@H](N)[C@H](O)[C@H](C)O1 | – | – | – | inactive | inactive | – | inactive | inactive | – | – | 1.23 µM (active) | 1.66 µM (active) | 1.25 µM (active) | 0.942 µM (active) | 1.63 µM (active)
15 | CCCCOC(=O)CCCCCCCCC(=O)OCCCC | inactive | inactive | inactive | inactive | inactive | inactive | – | inactive | inactive | – | – | – | – | – | –
16 | CCCCCCOCCO | inactive | inactive | inactive | inactive | inactive | inactive | inactive | inactive | inactive | – | – | – | – | – | –
17 | Clc1cc(Cl)c(Cl)cc1Cl | inactive | inactive | inactive | inactive | inactive | inactive | – | inactive | inactive | – | – | – | – | – | –
18 | CN1CCCC1=O | inactive | – | inactive | inactive | inactive | inactive | – | inactive | inactive | – | – | – | – | – | –
19 | CCCc1cc(=O)[nH]c(=S)[nH]1 | inactive | – | inactive | inactive | inactive | – | inactive | inactive | inactive | – | – | – | – | – | –
20 | Cc1cccc(C)c1O | inactive | – | inactive | inactive | inactive | inactive | – | inactive | inactive | – | – | – | – | – | –
21 | O=C(OCCCCCOC(=O)c1ccccc1)c1ccccc1 | inactive | inactive | inactive | inactive | inactive | – | – | inactive | inactive | – | 26.3 µM (active) | – | – | – | –
22 | Nc1ccccc1N | inactive | inactive | inactive | inactive | inactive | – | – | inactive | – | – | 41.3 µM (active) | 38.2 µM (active) | – | – | –
